# Where “and” joins values, the source holds several entries; their conditions need not be identical. Identical values can stand only once. Unmarked numbers belong to inactive results. Results filed as inconclusive are left out. Where a call stands in place of a potency, no number is given. Calls of active or inactive are those of the source. Unless noted, calls follow the shape of the dose curve; as a rule, active = well fitted curve in the direction sought with a large enough effect; inconclusive = small, poorly fitted or top-dose-only effect, or another doubt; inactive = no such curve, though single readings can be large; an effect the other way counts as inactive or inconclusive.
# Key:
# [1] = biological target: Arylsulfatase A (Homo sapiens) (UniProt P15289); assay: qHTS screen for enhancers of Arylsulfatase A (ASA1): LOPAC Validation Assay (AID 720538); conditions: outcome: dose series up to 57.5 µM
# In short: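 SV40-transformed skin fibroblasts from an MLD patient (ASA-I179S) were treated with compounds for 48h at 37 degree C, then lysed with 0.5mM pNCS final substrate for 14h at room temperature; NaOH stop, fluorescence read (Ex=525 nm; Em=598 nm).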
# [2] = qHTS for Activators of Parkin Expression: LOPAC Validation Assay (FLuc Reporter) (AID 720573)
# In short: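 Neuronal cell line stably carrying FLuc/NLuc coincidence reporter under Parkin promoter; cells plated 24 h, then compounds added in 7-point dose response for 24 h at 37 C. FLuc luminescence read; normalized to DMSO and positive control (100%).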
# [3] = qHTS assay for small molecule agonists of the antioxidant response element (ARE) signaling pathway measured by Nrf2-dependant transcriptional activity (AID 720636; active = well fitted curve in the direction sought with a large enough effect in the repeat runs; an effect the other way counts as inactive or inconclusive;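 also: HepG2 cells with an ARE-driven luciferase reporter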)
# In short: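 Cells: ARE-luc HepG2 with Nrf2-responsive luciferase. Medium contained 1% dialyzed FBS. Compound exposure lasted 16 hr at 37 C and 5% CO2, followed by ONE-Glo luciferase detection.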
# [4] = qHTS assay for small molecule antagonists of the retinoid-related orphan receptor gamma (ROR-gamma) signaling pathway - cell viability counter screen (AID 720652; active = well fitted curve in the direction sought with a large enough effect in the repeat runs; an effect the other way counts as inactive or inconclusive;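 also: potency is read from the fitted curve at half-maximal effect; compound exposure lasted 16 hr before ATP read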)
# In short: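 Cytotoxicity counter screen: intracellular ATP (CellTiter-Glo luminescence) measured in the doxycycline-induced CHO RORE-luciferase reporter line after 16 hr compound exposure at 37 C, 5% CO2.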
# [5] = qHTS assay for small molecule agonists of the antioxidant response element (ARE) signaling pathway measured by Nrf2-dependant transcriptional activity - cell viability counter screen (AID 720653; active = well fitted curve in the direction sought with a large enough effect in the repeat runs; an effect the other way counts as inactive or inconclusive; also: potency is read from the fitted curve at half-maximal effect); conditions: ARE-bla HepG2 viability, CellTiter-Glo ATP luminescence, 16 h; max response: hits give low values
# In short: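 ARE-bla HepG2 cells (2,000/well) rested 5 hrs at 37C/5% CO2, then exposed to compounds in DMSO for 16 hrs. Viability was read in the same wells as intracellular ATP by luminescence, 30 min at room temperature after reagent addition.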
# [6] = biological target: Hexokinase-4 (Homo sapiens) + Glucokinase regulatory protein (Homo sapiens) (UniProt P35557+Q14397); assay: qHTS assay for inhibitors of recombinant human GCK-GKRP interaction: ADP-Glo assay (AID 743206)
# In short: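 Pin-transferred compounds meet a 15 nM GST-GCK/15 nM FLAG-GKRP/2 uM S6P mix (dispense concentrations). ATP is then added to 0.4 mM final with 5 mM glucose, and the reaction runs 60 min at room temperature. ADP is quantified luminescently.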
# [7] = qHTS assay for cell viability of HEK293 cells (AID 743288); conditions: ATP luminescence (CellTiter-Glo), 18 h; max response: hits give low values; also: potency is read from the fitted curve at half-maximal effect; nearly all actives have a fitted effect of over 50% in size
# In short: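 After 18 h compound exposure at 37 C, parental HEK293 cells (2,000/well) are lysed with CellTiter-Glo and luminescence is read following 30 min at room temperature.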
# [8] = qHTS Assay for Identifying Gametocytocidal Compounds (AID 743244); also: potency is read from the fitted curve at half-maximal effect;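 as to max response: actives lower the fluorescent signal which means gametocytes are killed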; conditions: P. falciparum 3D7 stage III-V gametocytes, alamarBlue, 72 h; max response: hits give low values
# In short: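 Using 20,000 stage III–V 3D7 gametocytes per well, compounds were incubated 72 h under 37 °C/5% CO2. Viability was then assessed by 24 h alamarBlue reduction, measured fluorometrically at 525/598 nm.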
# Hexokinase-4 (Homo sapiens) + Glucokinase regulatory protein (Homo sapiens), sequence (P35557 whole entry, looked up): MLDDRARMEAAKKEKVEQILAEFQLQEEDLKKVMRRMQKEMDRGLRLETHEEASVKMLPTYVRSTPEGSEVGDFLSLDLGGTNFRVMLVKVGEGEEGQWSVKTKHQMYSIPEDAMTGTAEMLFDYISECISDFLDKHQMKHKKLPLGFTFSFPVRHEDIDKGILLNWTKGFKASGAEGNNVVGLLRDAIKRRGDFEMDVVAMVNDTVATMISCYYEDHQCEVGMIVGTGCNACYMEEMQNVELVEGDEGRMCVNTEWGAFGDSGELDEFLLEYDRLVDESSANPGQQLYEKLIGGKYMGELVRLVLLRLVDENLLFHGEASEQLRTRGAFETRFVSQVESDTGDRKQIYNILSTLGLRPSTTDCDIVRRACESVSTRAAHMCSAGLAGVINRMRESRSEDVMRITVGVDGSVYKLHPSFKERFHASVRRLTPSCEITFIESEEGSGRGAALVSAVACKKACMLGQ
# Hexokinase-4 (Homo sapiens) + Glucokinase regulatory protein (Homo sapiens), sequence (Q14397 whole entry, looked up): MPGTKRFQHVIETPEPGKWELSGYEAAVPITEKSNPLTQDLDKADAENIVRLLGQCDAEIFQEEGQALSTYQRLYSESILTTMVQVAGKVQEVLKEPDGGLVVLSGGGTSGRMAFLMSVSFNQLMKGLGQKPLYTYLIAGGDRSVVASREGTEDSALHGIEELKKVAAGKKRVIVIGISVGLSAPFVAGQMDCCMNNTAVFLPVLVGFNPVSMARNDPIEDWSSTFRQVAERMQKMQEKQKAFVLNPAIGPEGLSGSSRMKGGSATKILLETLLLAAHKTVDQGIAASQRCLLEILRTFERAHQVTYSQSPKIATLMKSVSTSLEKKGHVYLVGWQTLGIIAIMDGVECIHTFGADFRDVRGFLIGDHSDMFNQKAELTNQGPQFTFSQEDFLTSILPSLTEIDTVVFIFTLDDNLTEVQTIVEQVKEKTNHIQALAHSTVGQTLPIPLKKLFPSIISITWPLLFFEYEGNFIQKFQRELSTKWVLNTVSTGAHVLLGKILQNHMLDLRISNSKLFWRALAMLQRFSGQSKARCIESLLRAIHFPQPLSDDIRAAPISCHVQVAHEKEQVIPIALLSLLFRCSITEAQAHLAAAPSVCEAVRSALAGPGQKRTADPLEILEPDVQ
# Arylsulfatase A (Homo sapiens), sequence (P15289 whole entry, looked up): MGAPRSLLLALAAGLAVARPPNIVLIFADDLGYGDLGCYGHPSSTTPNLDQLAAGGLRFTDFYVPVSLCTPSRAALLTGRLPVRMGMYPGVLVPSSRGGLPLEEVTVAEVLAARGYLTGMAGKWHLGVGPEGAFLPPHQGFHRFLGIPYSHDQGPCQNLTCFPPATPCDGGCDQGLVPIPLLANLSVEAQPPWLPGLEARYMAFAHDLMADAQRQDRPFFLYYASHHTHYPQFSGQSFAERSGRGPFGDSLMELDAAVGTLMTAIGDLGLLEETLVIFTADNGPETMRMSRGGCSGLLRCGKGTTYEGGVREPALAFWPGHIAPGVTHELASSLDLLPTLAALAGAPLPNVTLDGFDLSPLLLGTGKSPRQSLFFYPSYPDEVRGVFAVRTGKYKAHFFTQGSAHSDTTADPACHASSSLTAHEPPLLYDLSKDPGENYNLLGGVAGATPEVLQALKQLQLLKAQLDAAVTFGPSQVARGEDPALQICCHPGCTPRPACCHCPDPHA
smiles,measurement,setting,value
CC1=C(/C=C/C(C)=C/C=C/C(C)=C/C(=O)Nc2ccc(O)cc2)C(C)(C)CCC1,outcome,[1],inactive
same,Potency,[2],inactive
same,Potency,[3],inactive
same,Potency,[4],26.6 µM (active)
same,Potency,[5],44.7 µM (active)
same,outcome,[6],inactive
same,Potency,[7],50.1 µM (active)
CC/C(=C(\c1ccccc1)c1ccc(OCCN(C)C)cc1)c1ccccc1,outcome,[1],inactive; inhibitor; fitted 5.3582 uM
same,Potency,[2],inactive
same,Potency,[3],inactive
same,Potency,[4],66.8 µM (active)
same,max response,[5],-20.9%
same,outcome,[6],inactive
same,Potency,[7],70.8 µM (active)
OC[C@@H](O)[C@H](O)[C@H](O)[C@@H](O)CO,max response,[8],1.74% and -2.1%
CCc1ccc(OCc2ccccc2C(=O)Nc2ccc3nc(C)cc(N)c3c2)cc1,Potency,[8],8.33 µM (active)
CC(=O)Oc1cc2c(s1)CCN(C(C(=O)C1CC1)c1ccccc1F)C2 (centres undefined),max response,[8],3.57%
O=C(NCCN1CCOCC1)c1ccc(Cl)cc1,outcome,[1],inactive
same,Potency,[2],inactive
same,outcome,[6],inactive
same,max response,[8],-4.13% and 9.69% and 29.4%
O=C1NCC2(CCN(CCc3ccccc3)CC2)O1,outcome,[1],inactive
same,Potency,[2],inactive
same,outcome,[6],inactive
same,max response,[8],1.69% and 18.3%
O=C(O)c1c(Cl)c(Cl)c(Cl)c(Cl)c1-c1c2cc(I)c(=O)c(I)c-2oc2c(I)c(O)c(I)cc12,max response,[8],-8.78%
CCN(CC)CCOC(=O)c1ccc(N)cc1,outcome,[1],inactive
same,Potency,[2],inactive
same,outcome,[6],inactive
same,max response,[8],17.2% and 7.74%
Cc1cccc(C)c1OCC(C)N (centres undefined),outcome,[1],inactive
same,Potency,[2],inactive
same,outcome,[6],inactive
same,max response,[8],9.33% and -4.15% and 13.1%
